Test results: PMC5540273 (PLoS ONE, 2017)

Columns and labels:
Conditions in all cases: concentration: 1 μM, replicates: in singlicate; n = 1
DLK = system: T1, DLK
T1 construct: gene MAP3K12

DMPK2 = system: T2, DMPK2
T2 construct: gene CDC42BPG

DMPK = system: DMPK
DRAK1 = system: T3, DRAK1
T3 construct: gene STK17A

DRAK2 = system: T4, DRAK2
T4 construct: gene STK17B

DYRK1A = system: DYRK1A
DYRK1B = system: DYRK1B
DYRK2 = system: DYRK2
EGFR = system: EGFR
EIF2AK1 = system: EIF2AK1
EPHA1 = system: EPHA1
EPHA2 = system: EPHA2
EPHA3 = system: EPHA3
EPHA4 = system: EPHA4
EPHA5 = system: EPHA5
EPHA6 = system: EPHA6
EPHA7 = system: EPHA7
EPHA8 = system: EPHA8
EPHB1 = system: EPHB1
EPHB2 = system: EPHB2
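Further: KINOMEscan kinase panel screen.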

| SMILES | %Inh (DLK) | %Inh (DMPK2) | %Inh (DMPK) | %Inh (DRAK1) | %Inh (DRAK2) | %Inh (DYRK1A) | %Inh (DYRK1B) | %Inh (DYRK2) | %Inh (EGFR) | %Inh (EIF2AK1) | %Inh (EPHA1) | %Inh (EPHA2) | %Inh (EPHA3) | %Inh (EPHA4) | %Inh (EPHA5) | %Inh (EPHA6) | %Inh (EPHA7) | %Inh (EPHA8) | %Inh (EPHB1) | %Inh (EPHB2) |
| --- | --- | --- | --- | --- | --- | --- | --- | --- | --- | --- | --- | --- | --- | --- | --- | --- | --- | --- | --- | --- |
| COc1cc2nccc(Nc3ccc(OCc4ccc(NC(C)=O)cc4)cc3)c2cc1OC.Cl [GW440135] | 27% | 0% | 0% | 7% | 0% | 15% | 1% | 4% | 18% | 17% | 19% | 16% | 0% | 13% | 0% | 16% | 5% | 5% | 6% | 0% |
| FC(F)(F)c1ccc(-c2ncn(CCCN3CCOCC3)c2-c2ccncc2)cc1 [SB-217780] | 0% | 1% | 28% | 15% | 6% | 6% | 0% | 25% | 19% | 10% | 6% | 5% | 0% | 12% | 0% | 7% | 0% | 0% | 0% | 0% |
| Cc1nn2c(=O)cc(N3CCOCC3)nc2n1Cc1cccc(Cl)c1Cl [GSK2342769] | 12% | 0% | 0% | 0% | 0% | 26% | 29% | 0% | 25% | 0% | 10% | 10% | 0% | 21% | 0% | 18% | 0% | 6% | 0% | 0% |
| OCCCNc1nccc(-c2c(-c3cccc(C(F)(F)F)c3)nn3cc(C(F)(F)F)ccc23)n1 [GW630813] | 37% | 39% | 0% | 0% | 0% | 26% | 0% | 0% | 26% | 0% | 5% | 0% | 5% | 0% | 0% | 0% | 0% | 0% | 0% | 0% |
| COc1cc2ncn(-c3cc(OCc4ccncc4Br)c(C(N)=O)s3)c2cc1OC [GW854278] | 12% | 0% | 3% | 4% | 5% | 3% | 8% | 30% | 27% | 0% | 25% | 10% | 21% | 0% | 0% | 0% | 0% | 5% | 0% | 9% |
| COc1cc2nccc(Nc3cccc(Oc4ccccc4)c3)c2cc1OC.Cl [GW284543] | 24% | 0% | 0% | 2% | 26% | 6% | 0% | 11% | 40% | 0% | 10% | 0% | 12% | 0% | 0% | 0% | 0% | 6% | 11% | 0% |
| O=C1NC(=O)C(c2ccccc2)=C1Nc1cccc(O)c1 [SB-390534] | 0% | 0% | 0% | 5% | 0% | 25% | 0% | 0% | 7% | 0% | 24% | 0% | 8% | 0% | 0% | 10% | 16% | 0% | 0% | 0% |
| CCn1c(-c2nonc2N)nc2ccccc21 [SB-693162/GW549034] | 0% | 0% | 0% | 9% | 0% | 49% | 16% | 37% | 0% | 48% | 0% | 0% | 10% | 0% | 0% | 0% | 0% | 0% | 0% | 0% |
| COc1ccc(CNC(=O)NC2CCN(c3ccnc(Nc4ccc(F)cc4)n3)C2)cc1 (stereo not shown) [GSK1379706] | 42% | 16% | 0% | 6% | 0% | 0% | 0% | 0% | 20% | 0% | 0% | 7% | 17% | 8% | 0% | 0% | 1% | 16% | 16% | 30% |
| COc1ccc(-c2coc3ccc(-c4nnc(SCc5cccc(C#N)c5)o4)cc23)cc1 | 1% | 0% | 0% | 2% | 7% | 5% | 0% | 2% | 0% | 30% | 7% | 3% | 2% | 25% | 21% | 26% | 0% | 0% | 0% | 5% |
| COc1cc(Nc2ccnc3ccc(C(F)(F)F)cc23)cc(OC)c1OC [GW577382] | 32% | 4% | 0% | 0% | 0% | 4% | 16% | 0% | 27% | 2% | 61% | 35% | 27% | 14% | 2% | 0% | 10% | 75% | 10% | 26% |
| O=C(Nc1n[nH]c2nc(-c3ccccc3)c(Br)cc12)C1CC1 [SB-708998] | 17% | 0% | 0% | 5% | 0% | 8% | 0% | 1% | 1% | 34% | 23% | 27% | 0% | 11% | 3% | 9% | 0% | 15% | 23% | 9% |
| Fc1cccc(CSc2nnc(-c3ccc4c(c3)CCO4)o2)c1 | 0% | 9% | 0% | 27% | 18% | 62% | 37% | 7% | 17% | 26% | 0% | 0% | 13% | 0% | 7% | 0% | 10% | 11% | 9% | 23% |
| COc1cccc(C2=C(N(C)c3ccccc3)C(=O)NC2=O)c1 [SB-334865] | 4% | 0% | 0% | 0% | 0% | 4% | 0% | 0% | 36% | 0% | 0% | 4% | 0% | 16% | 0% | 0% | 5% | 7% | 18% | 14% |
| Cc1nnc(-c2ccc(C)c(-c3ccc(C(=O)O)cc3)c2)o1 [GW608005] | 21% | 0% | 0% | 0% | 1% | 20% | 0% | 8% | 22% | 0% | 0% | 0% | 0% | 18% | 0% | 9% | 0% | 0% | 8% | 0% |
| CC(C)(C)c1ccc(C(=O)Nc2cn3cc(-c4ccccc4)ccc3n2)cc1 | 0% | 0% | 0% | 0% | 0% | 0% | 0% | 37% | 5% | 0% | 0% | 0% | 6% | 6% | 0% | 0% | 0% | 0% | 11% | 0% |

| SMILES | %Inh (DLK) | %Inh (DMPK2) | %Inh (DMPK) | %Inh (DRAK1) | %Inh (DRAK2) | %Inh (DYRK1A) | %Inh (DYRK1B) | %Inh (DYRK2) | %Inh (EGFR) | %Inh (EIF2AK1) | %Inh (EPHA1) | %Inh (EPHA2) | %Inh (EPHA3) | %Inh (EPHA4) | %Inh (EPHA5) | %Inh (EPHA6) | %Inh (EPHA7) | %Inh (EPHA8) | %Inh (EPHB1) | %Inh (EPHB2) |
| --- | --- | --- | --- | --- | --- | --- | --- | --- | --- | --- | --- | --- | --- | --- | --- | --- | --- | --- | --- | --- |
| COC(=O)c1c(-c2ccccc2)c2cc(C)ccc2c(=O)n1Cc1ccccc1 | 0% | 0% | 0% | 0% | 0% | 0% | 6% | 0% | 0% | 0% | 0% | 0% | 14% | 61% | 0% | 75% | 0% | 0% | 0% | 2% |
| COc1ccc(Nc2nccc(N3CCC(NS(=O)(=O)c4ccc(NC(C)=O)cc4)C3)n2)cc1 (stereo not shown) [GSK1379729] | 23% | 8% | 0% | 0% | 4% | 8% | 3% | 3% | 36% | 0% | 23% | 21% | 0% | 36% | 7% | 31% | 17% | 7% | 19% | 1% |
| Cc1c(Cn2c(C)nn3c(=O)cc(N4CCO[C@H](C)C4)nc23)cccc1C(F)(F)F [GSK2373690] | 0% | 5% | 23% | 1% | 1% | 19% | 20% | 17% | 10% | 0% | 4% | 26% | 0% | 3% | 1% | 0% | 22% | 29% | 8% | 0% |
| Nc1ncnc2c1ncn2-c1cccc2ccccc12 [SKF-97184] | 0% | 0% | 0% | 7% | 0% | 0% | 30% | 6% | 45% | 0% | 0% | 0% | 0% | 3% | 0% | 0% | 0% | 0% | 0% | 12% |
| Cc1nnc(-c2ccc3ncn(-c4ccc(S(C)=O)cc4)c3c2)o1 (stereo not shown) | 0% | 0% | 1% | 3% | 18% | 0% | 26% | 7% | 0% | 0% | 0% | 0% | 5% | 46% | 17% | 50% | 1% | 0% | 1% | 15% |
| COc1cc(OC)cc(-c2cc3cnc(N)nc3nc2NC(=O)NC(C)(C)C)c1 | 4% | 0% | 16% | 0% | 0% | 0% | 16% | 0% |  | 4% | 28% | 0% | 0% | 0% | 0% | 0% | 0% | 0% | 0% | 0% |
| Cc1ccc(Oc2ccc(Nc3ncnc4cc[nH]c34)cc2C)cn1 | 22% | 0% | 0% | 0% | 0% | 0% | 0% | 0% | 71% | 13% | 13% | 16% | 3% | 22% | 16% | 26% | 0% | 0% | 5% | 7% |
| C[C@@H]1CC[C@H](C(=O)NC2CCCCC2)CN1c1cc(-c2ccc3c(N)n[nH]c3c2)nc(N)n1 [GSK2291363] | 31% | 23% | 0% | 20% | 0% | 23% | 6% | 20% | 45% | 0% | 6% | 23% | 18% | 12% | 11% | 10% | 8% | 22% | 26% | 8% |
| COc1cccc(C2=C(Nc3cccc(C(=O)O)c3)C(=O)NC2=O)c1 [SB-390770] | 0% | 4% | 0% | 0% | 0% | 14% | 0% | 0% | 12% | 0% | 9% | 23% | 0% | 10% | 0% | 11% | 0% | 0% | 8% | 9% |
| CCc1ccc(-c2ccc3c(c2)-c2nn(C)cc2S(=O)(=O)N3C)cc1 | 0% | 0% | 0% | 0% | 0% | 0% | 0% | 0% | 0% | 0% | 4% | 25% | 0% | 0% | 0% | 0% | 0% | 0% | 0% | 0% |
| COc1ccc(-c2cc3c(C)nc(N)nc3n([C@H]3CC[C@H](O)CC3)c2=O)cn1 | 5% | 0% | 0% | 0% | 0% | 0% | 4% | 0% | 0% | 0% | 12% | 8% | 0% | 0% | 0% | 0% | 0% | 0% | 0% | 0% |
| CCn1c(-c2ccoc2)nc2cnccc21 [SB-733887] | 7% | 0% | 0% | 0% | 0% | 10% | 13% | 6% | 24% | 8% | 9% | 0% | 0% | 9% | 0% | 7% | 12% | 24% | 19% | 0% |
| Cn1c(=O)c(F)c(Nc2ccc(I)cc2F)c2c(=O)n(OC[C@H](O)CO)cnc21 | 0% | 20% | 17% | 0% | 10% | 0% | 0% | 0% | 3% | 0% | 36% | 15% | 0% | 16% | 5% | 12% | 14% | 19% | 20% | 34% |
| CN1C(=O)C(Nc2cc(Cl)c(O)c(Cl)c2)=C(c2ccc(Cl)cc2)C1=O [SB-404321] | 33% | 0% | 0% | 0% | 0% | 0% | 50% | 0% | 52% | 0% | 0% | 0% | 4% | 0% | 8% | 0% | 0% | 0% | 0% | 15% |
| CCC(=O)c1c(-c2ccccc2)c2cc(Cl)ccc2c(=O)n1Cc1ccc(C(=O)O)cc1 | 0% | 0% | 0% | 0% | 2% | 0% | 39% | 15% | 0% | 0% | 0% | 0% | 7% | 7% | 0% | 6% | 0% | 4% | 9% | 0% |
